Reference: the supplement of paper PMC6555819

Legend:
Assay in all cases: PBM binding z-score (relative to random genomic background probes); higher = stronger binding; sequences stand for … in GC…GCGATTGACAGCGTAGAATGAAGG
[1] = tested on: LXRa:RXRa (NR concentration 270 nM, RXRa partner concentration 90 nM)
Procedure, shortened: (§1)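 Custom Agilent 4×180K protein-binding microarrays carried double-stranded probes. Their 34-nt variable regions held direct-repeat seeds, single-nucleotide variants, half-site ablations and random human genomic background sequences. Arrays were incubated 1 h with ligand-free nuclear receptor dimers in PBS pH 7.4, 2% milk, 0.02% Triton X-100, 1 mM DTT, 0.2 mg/mL BSA and 0.4 mg/ml salmon testes DNA. Antibodies against each partner (one per run) detected binding, and scanned fluorescence was regression-normalized. Binding z-scores use random background probes as reference.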

[2] = tested on: LXRa homodimer (NR concentration 270 nM)
Procedure, shortened: as §1

[3] = tested on: LXRb homodimer (NR concentration 270 nM)
Procedure, shortened: as §1

[4] = tested on: PPARg:RXRa (NR concentration 180 nM, RXRa partner concentration 90 nM)
Procedure, shortened: as §1

[5] = tested on: PPARg:RXRa 270nM:90nM, anti-RXR (NR concentration 270 nM, RXRa partner concentration 90 nM)
Procedure, shortened: as §1

[6] = tested on: PPARg:RXRa 30nM:10nM, anti-RXR (NR concentration 30 nM, RXRa partner concentration 10 nM)
Procedure, shortened: as §1

[7] = tested on: PPARg:RXRa 90nM:30nM, anti-RXR (NR concentration 90 nM, RXRa partner concentration 30 nM)
Procedure, shortened: as §1

[8] = tested on: PPARg:RXRa DBDmut IVT, anti-RXR (DBD mutation: RXRa K156A/R161A, NR concentration 270 nM, RXRa partner concentration 90 nM)
Procedure, shortened: as §1

[9] = tested on: PPARa:RXRa (NR concentration 270 nM, RXRa partner concentration 90 nM)
Procedure, shortened: as §1

| Sequence | PBM binding z-score [1] | PBM binding z-score [2] | PBM binding z-score [3] | PBM binding z-score [4] | PBM binding z-score [5] | PBM binding z-score [6] | PBM binding z-score [7] | PBM binding z-score [8] | PBM binding z-score [9] |
| --- | --- | --- | --- | --- | --- | --- | --- | --- | --- |
| CGTCCGAGGTCAAGGTCAGTGAAAGAGACTCGAA | 6.22 | 1.31 | 1.54 | 7.82 | 7.45 | 3.9 | 6.47 | 4.18 |  |
| AGAATGAGGTCACCAAAGATCAGGGAAACGCTTG | 6.5 | 1.08 | 0.991 | 8.68 | 8.01 | 5.4 | 7.63 | 7.14 |  |
| CGTCAAAGTTCAACTAAGGTCACGTAAAGCACGC |  | 8.57 | 2.98 | 6.26 | 6.88 | 3.49 | 5.51 | 1.14 | 6.28 |
| GGAACGAGGTCAAAGTTGATAGCATCTGTCGACG | 5.98 | 1.61 | 2.26 |  | 8.63 | 8.72 | 9.4 | 6.14 |  |
| CAAACTAGGTCAAGAGGTCAAAGTTCGCTTCCCG | 6.59 | 6.51 | 2.33 |  | 9.13 | 7.44 | 10.1 | 8.34 |  |
| CGAACAAGGTCATCCAGGACAGTGAATACATTGA | 5.83 | 1.43 | 1.27 | 6.4 | 6.17 | 2.72 | 5.1 | 4.74 |  |
| CAAACGAGGTCAAAGGTCAAAGTCGAGCCAACCA |  | 7.06 | 4.76 | 13.9 | 11.2 | 13.8 | 13.8 | 7.13 | 7.69 |
| CAAACAAGGTCAAAGGTCAAAGTCGAGCCAACCA |  | 6.4 | 4.04 | 13.5 | 11 | 13.5 | 13.5 | 6.43 | 7.41 |
| CCTCGGAGGACAGAAGGTCAAAGCTGTCCGCTTT | 4.02 | 1.82 | -0.421 | 0.66 | 2.18 | -0.0409 | 1.41 | 0.187 |  |
| TAGCCTAGGTCATGCGGCCCAGTATAGTGTCGGC | 3.19 | 0.125 | -0.105 | 2.04 | 2.49 | 0.144 | 1.04 | 1.17 |  |
| CGAACGAGGTCACCAGGACAGTGAAGAGGTTGGA | 5.61 | 0.912 | 0.295 | 8.9 | 7.66 | 5.23 | 6.73 | 5.64 |  |
| CGTCCAAGGTCACAGAGGTCAGTGAATGCCGAGT | 6.12 | 5.07 | 1.08 | 7.01 | 6.54 | 3.38 | 5.63 | 4.6 |  |
| CAAACTAGGTCAAGGTCTAAGTCGGTTTGTGCCA | 2.44 | 0.318 | 0.246 | 8.27 | 7.05 | 5.25 | 6.46 | 8.12 |  |
| GCTTACAGGTCAAAGGTTATAGCATGAATAGAAT |  | 2.63 | 1.4 | 11.5 | 9.51 | 8.9 | 10.5 | 5.27 | 7.1 |
| CTACCAAGGTCAACAAGGTCGTTGATTACTATTC |  | 3.79 | 1.23 | 5.57 | 6.01 | 2.68 | 4.51 | 4.52 | 6.16 |
| CAAAATAGGTCAAAGGTCAAAGTCGAGCCAACCA |  | 6.17 | 3.52 | 13.7 | 11.5 | 12.6 | 13.3 | 8.15 | 7.93 |
| CAAACCAGGTCAAAGGTCAAAGTCGAGCCAACCA |  | 5.78 | 3.31 | 13.2 | 10.7 | 11.3 | 12 | 6.71 | 7.46 |
| CGTCCAAGGTCAAAGGTCATTGAAGAGATGACGG |  | 6.32 | 3.11 |  | 10 | 9.22 | 11.6 | 4.6 | 7.33 |
| CGAACTACGTCATCCAGGACAGTGAATACATTGA | -0.0453 | 0.121 | -0.033 | 0.703 | -0.106 | 0.193 | -0.145 | 0.257 |  |
| CCTACTGGGCCAAAGAGGTCATTGATGCCGATAA | 3.88 | 2.87 | -0.243 | 3.95 | 4.73 | 1.71 | 3.75 | 4.23 |  |
| CAAAATAGGTCACGAAAGGTCAAAGTCGAATGAC | 8.64 | 8.09 | 3.59 | 10.4 | 8.59 | 7.39 | 8.59 | 7.95 |  |
| CCTTAAGGGTCACGAGGTTATAGCACGACGAGCG | 5.92 | 0.987 | 0.697 | 8.45 | 7.7 | 4.56 | 6.73 | 4.16 |  |
| CTATGTAGGTTAAGGGAGTCATTCAGTTTGAAAG | 0.682 | -0.134 |  | 4.76 | 4.4 | 1.9 | 3.53 | 6.9 | 3.21 |
| CGAACTAGGTCACCCAGGACAGTGAATACATTGA | 2.03 | 0.478 | -0.274 | 8.33 | 6.66 | 4.23 | 6.12 | 8.48 |  |
| AATACAGGGTAACTAGGCCAGAGTAGGTACGAAT | 0.106 | -0.23 | -0.0777 | 2.82 | 2.44 | 0.877 | 1.88 | 3.4 |  |
| TGTCAACGTTCAAAGGTAACGTAAGTATCCACAC | 0.794 | -0.182 | 0.0417 | 2.58 | 2.69 | 1.18 | 2.07 | -0.155 |  |
| TATACAGGGTCAAAGGCCAAAGTACGAATGTCGA | 6.59 | 3.06 | 2.44 | 9.55 | 7.98 | 7.57 | 8.54 | 2.77 |  |
| TCTGCTAGGTCAACGATGGTCAGTTAATCTGCTA | 2.65 | -0.279 | 0.325 | 2.14 | 2.8 | 1.79 | 2.47 | 4.02 |  |
| TCTAGTTGGTCACGGAGGGCACACACGACGGGTA | 0.609 | -0.107 | 0.00573 | 1.25 | 2.05 | 2.8 | 2.39 | 2.05 |  |
